Growth data for eight compounds are collected here from PubChem BioAssay (NCI).

Compounds without any hit were thinned out: in the full panel of roughly 83,000, 20% have a hit.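 A percent growth of 40 corresponds to 60% growth inhibition; 0 means no net growth; -100 means all cells died. Active threshold: below 10.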 Unmarked numbers belong to inactive results. The source made the active and inactive calls.

What all share (assay): NCI-60 one-dose screen, 48 h (100 = growth as untreated, 0 = no growth, -100 = all killed)
Details in all cases: 10 µM

The test system of assay [1] is NCI-H23 lung.
The test system of assay [2] is NCI-H226 lung.
Assay [3] concerns HOP-62 NSCLC.
In assay [4] the test system is NCI-H460 lung.
The test system of assay [5] is HOP-92 NSCLC.
Assay [6] has as its system NCI-H522 lung.
Assay [7] relates to A549/ATCC NSCLC.
Assay [8] relates to 786-0 renal.
Assay [9] relates to COLO 205 colon.
Assay [10] has as its system DU-145 prostate.
Assay [11] concerns K-562 leukemia.
For assay [12], the system named is MALME-3M melanoma.
For assay [13], the system named is MDA-MB-231 breast.
Assay [14] has as its system RXF 393 renal.
In assay [15] the test system is SF-268 CNS.
Assay [16] relates to SF-295 CNS.
For assay [17], the system named is SF-539 CNS.
The subject of assay [18] is UACC-257 melanoma.
For assay [19], the system named is M14 melanoma.

`O=C(Nc1cc(Cl)cc2c1-c1ccc(Cl)cc1C2O)C(Cl)Cl` (stereo unspecified): the growth in [1] was 79.5%; in [2] it was 55%; in assay [3], 83.3%; in assay [4], 35.9%; in assay [5], 77.1%; in assay [6], 84.2%. For the same compound, the growth is 74.5% in assay [7]; 98.4% in assay [8]; 94.2% in assay [9]; 60.1% in assay [10]; 81.9% in [11]; 105% in assay [12]. The growth was 74.4% in assay [13]; 63.8% in assay [14]; 91.9% in [15]; 83.4% in assay [16]; 84.2% in [17]; 89.8% in [18]. Besides, the growth in assay [19] was 85.3%.

In the case of `O=S(=O)(Oc1ccc(-c2ccc3sccc3c2)cc1)c1ccc(F)cc1`, the growth in assay [1] is 87.6%; in [2] it was 94.5%; in assay [3], 111%; in [4], 103%; in [5], 105%; in assay [6], 87.7%. In addition, the growth in assay [7] was 94%; in assay [8], 96.3%; in [9] it was 111%; in [10], 104%; in assay [11] it was 78.7%; in assay [12] it was 106%. Moreover, the growth in assay [13] was 108%; in assay [14], 110%; in [15] it was 108%; in [16] it was 96.4%; in [17] it was 110%; in [18] it was 106%. The growth in assay [19] is 113%.

Consider `CC[C@@H]1NC(=O)[C@H]([C@H](O)[C@H](C)C/C=C/c2ccc(CN3C(=O)CCCC3=O)cc2)N(C)C(=O)[C@H](C(C)C)N(C)C(=O)[C@H](CC(C)C)N(C)C(=O)[C@H](CC(C)C)N(C)C(=O)[C@@H](C)NC(=O)[C@H](C)NC(=O)[C@H](CC(C)C)N(C)C(=O)[C@H](C(C)C)NC(=O)[C@H](CC(C)C)N(C)C(=O)CN(C)C1=O`, for which the growth in assay [1] is 68.8%; in assay [2], -22.8% (active); in assay [3], 62.1%; in assay [4], 71.2%; in [5], 53.3%; in [6] it was 23.5%. Also, the growth in assay [7] was 47.1%; in assay [8], 67.1%; in [9], 53.9%; in assay [10], 64.1%; in assay [11], 39.6%; in assay [12] it was 83%. Further, the growth is 51.4% in [13]; 17.3% in assay [14]; 63.1% in assay [15]; 39% in [16]; 23.7% in assay [17]; 20.8% in [18].

As for `COc1cc(-c2nn(-c3ccc(NC(=O)NCCCNC(=O)c4ccccc4)cc3)cc2-c2ccncc2)ccc1Cl`, the growth is 28.8% in [1]; 56.1% in assay [2]; 41.5% in [3]; 6.81% (active) in assay [4]; -0.43% (active) in assay [5]; 3.7% (active) in assay [6]. The growth is 26% in assay [7]; 14.8% in [8]; -43.4% (active) in [9]; 20.6% in assay [10]; 12.4% in assay [11]; 47.3% in assay [12]. The growth is 19.1% in assay [13]; 25.2% in assay [14]; 37.6% in assay [15]; 0.436% (active) in assay [16]; -10.5% (active) in [17]; 63.3% in assay [18]. In addition, the growth in assay [19] was 12.2%.

Regarding `O=C(Nc1ccc2c(O)cc(S(=O)(=O)O)cc2c1)c1ccc([N+](=O)[O-])cc1`, the growth in [1] is 100%; in assay [2] it was 96.2%; in [3], 83.3%; in assay [4], 107%; in assay [5], 89.8%; in [6], 84.7%. The growth was 79.3% in [7]; 98.6% in [8]; 91.8% in assay [9]; 99.7% in [10]; 99% in assay [11]; 99.8% in [12]. The growth in assay [13] was 105%; in assay [14] it was 105%; in [15], 93.9%; in assay [16], 98.2%; in [17], 97%; in assay [18], 74.6%. Besides, the growth in assay [19] is 94.6%.

`Nc1cc(Br)c(-c2nn3c(CCC(=O)c4nc5ccccc5[nH]4)nnc3s2)c(Br)c1`: the growth is 87.3% in assay [1]; 83.6% in assay [2]; 103% in [3]; 102% in assay [4]; 72.8% in assay [5]; 97.4% in assay [6]. In addition, the growth is 101% in assay [7]; 99.8% in assay [8]; 107% in assay [9]; 102% in [10]; 7.05% (active) in [11]; 95.8% in assay [12]. For the same compound, the growth in [13] was 99%; in assay [14], 109%; in assay [15] it was 99.7%; in assay [16], 108%; in assay [17], 83.4%; in [18], 116%. In addition, the growth in [19] was 97.5%.

Turning to `CN1CCN(CCC(=O)Nc2cccc(-n3cc(-c4ccncc4)c(-c4ccc(Cl)c(O)c4)n3)c2)CC1`, the growth in [1] is 46.4%; in assay [2] it was 66.6%; in assay [3], 53.7%; in assay [4] it was 13.4%; in assay [5] it was 27.9%; in assay [6], 16.9%. Moreover, the growth was 30.2% in assay [7]; 32.2% in [8]; 12.8% in [9]; 25.8% in assay [10]; 12.8% in [11]; 47.6% in assay [12]. The growth is -72% (active) in assay [13]; 30% in assay [14]; 50.8% in assay [15]; 19.3% in [16]; -4.71% (active) in assay [17]; 46.3% in assay [18]. Further, in assay [19], the growth was 12.3%.

`c1ccc2c(c1)Cc1ccccc1N2CCN1CCCCC1`: the growth in assay [1] is 90%; in assay [2], 103%; in assay [3], 84.1%; in [4] it was 107%; in assay [5], 85.8%; in assay [6], 75.2%. Further, the growth was 89.9% in assay [7]; 95.3% in assay [8]; 82.2% in assay [9]; 104% in assay [10]; 91.5% in assay [11]; 111% in assay [12]. The growth in assay [13] is 81.5%; in assay [14], 110%; in assay [15] it was 99%; in [16], 92.5%; in assay [17], 94.9%; in assay [18], 102%. Also, the growth in [19] was 86.1%.
